Experimental data as given in PubChem BioAssay (EPA / NIEHS).
Several values for one entry are separate records, joined by “and”; a condition that tells them apart may be missing. Identical values can stand only once. Activity calls are given as the source filed them. Rule for the calls: active = hit-call score of the fitted dose curve at least 0.9, where 1 is the maximum; inactive = score below 0.9.

What follows are compounds tested on Tumor necrosis factor receptor superfamily member 6 (Homo sapiens) (UniProt P25445) (assay: LTEA_HepaRG_FAS: Life Technologies and Expression Analysis (LTEA) Assay for Fas cell surface death receptor (FAS) using HepaRG (AID 2283447)). Settings: mRNA level, 48 h; actives raise or lower the signal.
Procedure, shortened: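 Differentiated human HepaRG cells, pre-cultured 48 h, were exposed in duplicate for 48 h to 8-point half-log concentrations (top 100 uM, 0.5% DMSO) in serum-free induction medium; FAS mRNA measured by qRT-PCR, normalized to ACTB/GAPDH/POLR2A, bidirectional fit versus DMSO.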

Structure (SMILES)	outcome
CCNc1nc(Cl)nc(NC(C)C)n1	inactive
CCOC(=O)C(Cl)Cc1cc(-n2nc(C)n(C(F)F)c2=O)c(F)cc1Cl (centres undefined)	inactive
C=CC1(C)OC(=O)N(c2cc(Cl)cc(Cl)c2)C1=O (centres undefined)	inactive
Cc1c(F)c(F)c(COC(=O)C2C(/C=C(\Cl)C(F)(F)F)C2(C)C)c(F)c1F (centres undefined)	inactive
COP(=S)(OC)Oc1nc(Cl)c(Cl)cc1Cl	inactive

These compounds were tested on Fatty acid synthase (Homo sapiens) (UniProt P49327) (assay: LTEA_HepaRG_FASN: Life Technologies and Expression Analysis (LTEA) Assay for Fatty Acid Synthase (FASN) using HepaRG (AID 2283448)). Settings: mRNA level, 48 h; actives raise or lower the signal.
Sequence of Fatty acid synthase (Homo sapiens) (P49327 whole entry, looked up): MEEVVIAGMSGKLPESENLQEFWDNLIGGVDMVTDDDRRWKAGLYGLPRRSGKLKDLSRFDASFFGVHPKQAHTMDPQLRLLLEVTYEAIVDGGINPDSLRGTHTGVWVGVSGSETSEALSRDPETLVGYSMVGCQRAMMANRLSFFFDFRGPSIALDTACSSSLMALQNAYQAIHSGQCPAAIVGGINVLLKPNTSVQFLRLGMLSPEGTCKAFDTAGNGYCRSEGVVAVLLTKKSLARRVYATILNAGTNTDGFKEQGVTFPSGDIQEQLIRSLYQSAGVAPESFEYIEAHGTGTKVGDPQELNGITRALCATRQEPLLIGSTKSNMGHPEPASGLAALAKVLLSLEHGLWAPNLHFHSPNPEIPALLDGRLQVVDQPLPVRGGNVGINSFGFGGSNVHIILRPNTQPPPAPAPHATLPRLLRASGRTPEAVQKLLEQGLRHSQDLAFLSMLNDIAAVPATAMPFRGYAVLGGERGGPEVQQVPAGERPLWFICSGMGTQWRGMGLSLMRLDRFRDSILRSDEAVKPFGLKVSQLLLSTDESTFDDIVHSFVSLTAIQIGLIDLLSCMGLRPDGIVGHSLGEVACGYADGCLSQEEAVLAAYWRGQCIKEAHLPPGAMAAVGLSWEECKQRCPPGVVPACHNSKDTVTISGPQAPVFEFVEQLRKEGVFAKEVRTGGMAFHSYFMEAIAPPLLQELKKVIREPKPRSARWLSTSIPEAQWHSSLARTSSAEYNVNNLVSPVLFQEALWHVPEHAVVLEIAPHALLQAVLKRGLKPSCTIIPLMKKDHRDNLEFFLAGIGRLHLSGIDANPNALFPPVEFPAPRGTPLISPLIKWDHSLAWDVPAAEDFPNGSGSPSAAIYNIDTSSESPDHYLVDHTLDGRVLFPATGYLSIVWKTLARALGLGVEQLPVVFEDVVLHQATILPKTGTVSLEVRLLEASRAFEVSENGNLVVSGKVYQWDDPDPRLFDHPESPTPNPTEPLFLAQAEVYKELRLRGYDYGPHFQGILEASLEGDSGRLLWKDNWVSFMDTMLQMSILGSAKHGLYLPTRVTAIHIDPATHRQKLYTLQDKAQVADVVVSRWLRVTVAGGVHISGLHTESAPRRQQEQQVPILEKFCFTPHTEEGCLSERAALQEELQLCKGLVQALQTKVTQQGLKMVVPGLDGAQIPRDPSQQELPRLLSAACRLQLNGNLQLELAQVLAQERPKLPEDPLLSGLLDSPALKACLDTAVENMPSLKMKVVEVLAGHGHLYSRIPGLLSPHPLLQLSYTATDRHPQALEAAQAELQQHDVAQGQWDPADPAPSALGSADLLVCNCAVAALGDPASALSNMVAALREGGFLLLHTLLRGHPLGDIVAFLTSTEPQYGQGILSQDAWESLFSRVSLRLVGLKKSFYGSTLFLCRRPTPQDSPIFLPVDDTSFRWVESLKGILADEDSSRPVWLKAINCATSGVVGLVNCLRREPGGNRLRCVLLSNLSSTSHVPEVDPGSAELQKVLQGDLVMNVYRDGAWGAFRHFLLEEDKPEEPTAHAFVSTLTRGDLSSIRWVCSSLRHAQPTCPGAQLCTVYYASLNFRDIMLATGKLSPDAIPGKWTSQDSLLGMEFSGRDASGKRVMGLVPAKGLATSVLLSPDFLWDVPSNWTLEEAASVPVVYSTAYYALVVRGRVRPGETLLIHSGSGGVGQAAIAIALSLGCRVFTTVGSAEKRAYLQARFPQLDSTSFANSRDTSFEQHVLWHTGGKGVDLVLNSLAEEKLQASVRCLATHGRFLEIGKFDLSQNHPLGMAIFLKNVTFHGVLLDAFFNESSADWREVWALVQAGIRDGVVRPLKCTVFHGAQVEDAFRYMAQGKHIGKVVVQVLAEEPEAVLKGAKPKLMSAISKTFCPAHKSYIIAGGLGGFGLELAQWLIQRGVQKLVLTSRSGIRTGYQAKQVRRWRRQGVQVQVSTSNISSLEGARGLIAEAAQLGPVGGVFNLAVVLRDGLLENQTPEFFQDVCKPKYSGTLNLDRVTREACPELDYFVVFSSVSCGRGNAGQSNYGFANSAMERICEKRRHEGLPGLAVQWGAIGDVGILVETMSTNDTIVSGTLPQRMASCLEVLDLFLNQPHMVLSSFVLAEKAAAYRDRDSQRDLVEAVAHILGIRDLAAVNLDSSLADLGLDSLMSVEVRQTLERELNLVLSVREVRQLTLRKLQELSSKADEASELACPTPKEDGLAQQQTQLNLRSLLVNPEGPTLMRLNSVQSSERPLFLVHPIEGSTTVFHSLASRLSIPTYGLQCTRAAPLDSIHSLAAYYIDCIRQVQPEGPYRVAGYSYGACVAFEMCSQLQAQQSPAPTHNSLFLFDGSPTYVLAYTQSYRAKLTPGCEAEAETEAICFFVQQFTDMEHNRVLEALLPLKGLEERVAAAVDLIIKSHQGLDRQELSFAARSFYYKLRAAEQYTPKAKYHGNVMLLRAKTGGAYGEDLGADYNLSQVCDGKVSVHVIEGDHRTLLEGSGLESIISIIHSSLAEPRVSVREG
Procedure, shortened: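 Cells were plated, cultured 48 h, switched to serum-free induction medium, then dosed in duplicate (max 100 uM, half-log dilutions, 0.5% DMSO) for 48 h. RNA was then isolated and FASN quantified by qRT-PCR.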

Structure (SMILES)	outcome	AC50
CS/C(C)=N/OC(=O)N(C)SN(C)C(=O)O/N=C(\C)SC	inactive	
OC(c1ccc(Cl)cc1)(c1cncnc1)c1ccccc1Cl (centres undefined)		87.3 µM (active)
C=CCC1=C(C)C(OC(=O)C2C(C=C(C)C)C2(C)C)CC1=O (centres undefined)	inactive	
CC(C)Oc1cc(-n2nc(C(C)(C)C)oc2=O)c(Cl)cc1Cl	inactive	
Oc1ccccc1-c1ccccc1	inactive	
CO/C=C(/C(=O)OC)c1ccccc1Oc1cc(Oc2ccccc2C#N)ncn1		90.5 µM (active) and 91.3 µM (active) and 91 µM (active)
N#CC(CCc1ccc(Cl)cc1)(Cn1cncn1)c1ccccc1 (centres undefined)		91.1 µM (active)
COc1nc(NC(C)C)nc(NC(C)C)n1	inactive	
CNC(=S)S	inactive	
C=CCC1=C(C)[C@@H](OC(=O)[C@@H]2[C@@H](C=C(C)C)C2(C)C)CC1=O	inactive	
CCNc1nc(Cl)nc(NCC)n1	inactive	
CON(C)C(=O)Nc1ccc(Cl)c(Cl)c1		4.86 µM (active)
CCOc1cc(Oc2ccc(C(F)(F)F)cc2Cl)ccc1[N+](=O)[O-]		32 µM (active)
CC1=C(C(=O)Nc2ccccc2)SCCO1		30.8 µM (active)
CC1COC(Cn2cncn2)(c2ccc(Oc3ccc(Cl)cc3)cc2Cl)O1 (centres undefined)		29.7 µM (active)
CCON=C(CC)C1=C(O)CC(c2c(C)cc(C)cc2C)CC1=O (centres undefined)		50 µM (active)
Cc1cc(Cl)ccc1OCC(=O)O	inactive	
CCCCNC(=O)n1c(NC(=O)OC)nc2ccccc21	inactive	
CCCC1COC(Cn2cncn2)(c2ccc(Cl)cc2Cl)O1 (centres undefined)		83.3 µM (active)
CCNc1nc(Cl)nc(NC(C)C)n1	inactive	
CCOC(=O)C(Cl)Cc1cc(-n2nc(C)n(C(F)F)c2=O)c(F)cc1Cl (centres undefined)	inactive	
C=CC1(C)OC(=O)N(c2cc(Cl)cc(Cl)c2)C1=O (centres undefined)	inactive	
Cc1c(F)c(F)c(COC(=O)C2C(/C=C(\Cl)C(F)(F)F)C2(C)C)c(F)c1F (centres undefined)	inactive	
COP(=S)(OC)Oc1nc(Cl)c(Cl)cc1Cl	inactive	
